Bioassay records from PubChem.
Pf growth 48h: P. falciparum growth inhibition at 48 hours (one generation); 5.9% of 310,000 active; AID 504832; P. falciparum luciferase growth in erythrocytes, 48 h; Potency, µM (highest dose often 28.7 µM), for inactives: at the highest dose activity change, negative = inhibition, actives largely listed as inhibitors; note: potency is the fitted concentration of half-maximal effect
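Luminescence readout; reporter = integrated firefly luciferase in P. falciparum. RBC culture at 2% hematocrit, 0.1% parasitemia final, 37 C/5% CO2; decreased signal taken as growth inhibition.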
HCMV inh: blocks human cytomegalovirus replication; HFF cells, HCMV-luciferase reporter, 72 h; hits give low values; activity change, negative = inhibition, % at 57.5 µM; 4.5% of 410,000 active; AID 1259415; in the data active = activity change below about -60%; inconclusive = no clear call, values can overlap the other calls; inactive = above about -39%
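Human foreskin fibroblasts infected with luciferase-reporter HCMV at MOI 1 PFU/cell, compounds at two doses. Luciferase measured 72 h post infection; normalized to buffer-only basal and Salinomycin (10uM) controls.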
HCV inh: HCV inhibition; Huh7.5.1 HCVcc-Cre infection, luciferase reporter, 44 h; Potency, µM (doses to about 41.8 µM), without a hit: at the highest dose activity change, negative = inhibition, actives largely listed as inhibitors; 3.4% of 340,000 active; AID 651820; note: potency is the fitted concentration of half-maximal effect
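Seed cells (1,000/well) for 4 h; treat with compound and infect with HCVcc-Cre, moi about 0.5. Incubate 44 h, then detect luciferase activity.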
Pf growth 96h: P. falciparum growth inhibition at 96 hours; AID 504834; P. falciparum luciferase reporter growth, 96 h; Potency, µM (series often up to 28.7 µM), for the others: at the top dose activity change, negative = inhibition, most hits filed as inhibitors; 6.9% of 320,000 active; note: potency is the fitted concentration of half-maximal effect
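96 h incubation, 37 C, 5% CO2, of luciferase-reporter P. falciparum-infected RBCs (2% hematocrit, 0.05% parasitemia final) with test compounds; endpoint luminescence.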
The depositor's hits bear a star; ! = not confirmed by another sample; [ ] = dose if it differs, or a comment. Sampled rows, rich in hits. Any-hit rate of the full collection: about 13%. Unless noted, calls come from the whole dose curve; as a rule, active = well fitted inhibition curve with a large enough effect; inconclusive = small, poorly fitted or top-dose-only effect, or another doubt; inactive = no such curve, though single readings can be large or run the other way. % is set by controls: 0 for no effect and ±100 for the full control effect.

For O=P(Cc1ccccc1)(c1ccccc1)c1ccccc1 the results were Pf growth 48h 0%, HCMV inh -31, HCV inh 15% and Pf growth 96h 1%.
Screening Cc1ccc(NC(=O)C[n+]2cc(-c3ccccc3)n3c2CCC3)cc1 returned Pf growth 48h 10µM*, HCMV inh inconclusive, HCV inh inconclusive and Pf growth 96h 2.1µM*.
CCOc1ccc(OCC(=O)Nc2c(C(=O)Nc3ccc(C)cc3)oc3ccccc23)cc1 was read as HCMV inh 20.
For COc1cccc(C2NC(=S)NC3=C2CCc2ccccc23)c1 (stereo unspecified) the results were Pf growth 48h -24%, HCMV inh inconclusive, HCV inh inconclusive and Pf growth 96h inconclusive.
`Cc1ccc2nc(SCC(=O)NCc3ccc(S(N)(=O)=O)cc3)[nH]c2c1` gave Pf growth 48h 0%, HCMV inh 11, HCV inh -8% and Pf growth 96h 13%.
For Cc1ccc(-c2csc3nc4c5ccccc5c(NCCCN5CCOCC5)nn4c(=O)c23)cc1 the results were Pf growth 48h inconclusive and Pf growth 96h 49%[1.15 µM].
`CCOC(=O)c1sc2nc(C)nc(SC(C)C(=O)N(C)c3ccccc3)c2c1C` (stereo unspecified) gave Pf growth 48h 12µM*, HCMV inh -64*, HCV inh inconclusive and Pf growth 96h 9.3µM*.
For O=C(C#Cc1ccccc1)Nc1ccccc1F the results were Pf growth 48h -13%, HCMV inh -96*, HCV inh inconclusive and Pf growth 96h 9.3µM*.
Screening Cc1ccc(NC(=S)NN2CCOCC2)c(C)c1 returned Pf growth 48h 19%, HCMV inh 23, HCV inh -3% and Pf growth 96h 15µM*.
Screening Cc1cccc(OCC(=O)Nc2ccccc2C(=O)OCc2cc(=O)n3nc(C)sc3n2)c1 returned HCMV inh -26.
CC(C)(C)n1nnnc1C(c1ccccc1F)N(Cc1ccco1)CC1CCCO1 (stereo unspecified) was read as Pf growth 48h 13µM*, HCMV inh inconclusive, HCV inh -1% and Pf growth 96h -18%.
For COc1ccc(NC(=O)c2nc[nH]c2C(=O)N2CCN(c3ccccc3)CC2)cc1 the results were Pf growth 48h -17%, HCMV inh -72*, HCV inh 4% and Pf growth 96h inconclusive.
Screening Cc1cc(C)c2cc(C#N)c(N3CCCN(S(=O)(=O)c4ccccc4)CC3)nc2c1 returned HCV inh -1%.
Screening COc1ccccc1N1CCN(C(=O)CN(c2ccccc2OC)S(=O)(=O)c2ccccc2)CC1 returned Pf growth 48h inconclusive, HCMV inh 47, HCV inh 12% and Pf growth 96h 1.3µM*.
`CSc1cccc(NS(=O)(=O)c2cn(C)c(C)n2)c1` gave HCMV inh 7.
`COc1ccc(OC)c(C(C)NC(=O)Cn2c(=O)cc(C)c3c(C)nn(-c4ccc(C)cc4)c32)c1` (stereo unspecified) gave HCMV inh 12.
For c1ccc2[nH]ccc2c1 the results were Pf growth 48h -12% and Pf growth 96h -18%.
`CCOc1cc(S(=O)(=O)N(Cc2ccccc2)Cc2ccccc2)c(OCC)cc1-n1cnnn1` gave Pf growth 48h inconclusive, HCMV inh 20 and Pf growth 96h 6.6µM*.
For Cc1ccc(CSc2nc3ccc(NC(=O)COc4ccccc4)cc3s2)cc1 the results were HCMV inh 8.
For CCOC(=O)c1c(-c2ccccc2)oc2ccc(NS(=O)(=O)c3ccc(OC)cc3)cc12 the results were HCMV inh -25.
`COC(=O)c1cccc(Nc2cc(C)nc(-c3ccccc3O)n2)c1` gave Pf growth 48h inconclusive, HCMV inh 33, HCV inh 0.79µM* and Pf growth 96h 108%.
COc1ccccc1/C=N/Nc1cc(C)nc2ccc(C)cc12 was read as Pf growth 48h -41%, HCMV inh 27, HCV inh inconclusive and Pf growth 96h inconclusive.
CC1=C(C(=O)OCc2ccccc2)C(c2cccc([N+](=O)[O-])c2)NC(=O)N1CCCCCC(=O)O (stereo unspecified) was read as Pf growth 48h inconclusive, HCMV inh -8, HCV inh -11%[8.37 µM] and Pf growth 96h 10µM*.
Cn1c(C(=O)NCCC2=CCCCC2)cc2c(=O)n3ccccc3nc21 was read as Pf growth 48h 73%, HCMV inh 20, HCV inh inconclusive and Pf growth 96h 6.6µM*.
COC(C[C@@H]1O[C@H]1[C@H](O)COCc1ccccc1)OC was read as Pf growth 48h 45%, HCMV inh 14, HCV inh 11% and Pf growth 96h 0%.
`Cc1cccc(C)c1NC(=O)C1CCCN(CCCc2ccccc2)C1` (stereo unspecified) gave Pf growth 48h -25%, HCMV inh 29 and HCV inh 9%.
Cc1cc(F)ccc1NC(=O)C(c1ccccc1)N1Cc2ccccc2C1=O (stereo unspecified) was read as HCMV inh -10.
Cc1cc(Br)cn2c(Cc3cccc(Cl)c3)c(C3CCCCC3)nc12 was read as HCMV inh 10.
Screening COc1cccc(C(C(=O)NC2CCCCC2)N(C(=O)Cc2cccs2)c2ccc(-n3cnnn3)c(OC)c2)c1 (stereo unspecified) returned Pf growth 48h 10µM*, HCMV inh -2, HCV inh inconclusive and Pf growth 96h 5%.
Cc1ccc(C)c(CNC(=O)c2cnc3sc(N4CCCC4)nn3c2=O)c1 was read as HCMV inh 1.
`CCCNC(=O)c1ccc(-n2c(-c3ccccc3)cc3c2CCCCC3)cc1` gave HCMV inh -87*.
Screening CCCSc1ccc2nc(NC(=O)OC)[nH]c2c1 returned Pf growth 48h 111%, HCMV inh -20, HCV inh -21% and Pf growth 96h 223%.
CCc1cc(C(=O)OC)c(NC(=O)CC2SC(=NC)N(C)C2=O)s1 (stereo unspecified) was read as Pf growth 48h -27%, HCMV inh 10, HCV inh 16µM* and Pf growth 96h 22%.
For CCc1ccc(NCc2cc3cc4c(cc3n(CC(=O)Nc3ccccc3C)c2=O)OCCO4)cc1 the results were HCMV inh 24.
COc1ccc(N(C(=O)c2cccc(C)c2)S(=O)(=O)c2ccc(C)cc2)cc1 was read as HCMV inh -12.
Screening N#Cc1ccccc1NC(=O)CN1CCOCC1 returned Pf growth 48h 5%, HCMV inh 40, HCV inh 6% and Pf growth 96h 12µM*.
`Cc1cccc(CCNC(=O)C2CCN(c3nc4ccccc4nc3C(F)(F)F)CC2)c1` gave HCMV inh -1.
`CCOC(=O)C1=C(Nc2ccccc2)CC(C)(O)C(C(=O)OCC)C1c1ccc(Cl)cc1` (stereo unspecified) gave Pf growth 48h inconclusive, HCMV inh -18, HCV inh inconclusive and Pf growth 96h 12µM*.
For Clc1cccc(Cl)c1CN1CCN(c2ncccn2)CC1 the results were Pf growth 48h -9%, HCMV inh -39, HCV inh 18% and Pf growth 96h inconclusive.
